Results taken from PubChem BioAssay AID651791 (National Center for Advancing Translational Sciences (NCATS), 2012).
Records with an inconclusive call do not appear. Calls of active or inactive are those of the source. The call rests on the fitted dose curve; in most records, active means well fitted inhibition curve with a large enough effect; inconclusive means small, poorly fitted or top-dose-only effect; inactive means no such curve, though single readings can be large or run the other way.

Assay: InCell qHTS Assay for Inhibitors of the mTORC1 Signaling Pathway in MEF (Tsc2-/-, p53-/-) Cells: Hit Validation;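 further: phospho-S6 Ser235/236 signal normalized to propidium iodide cell count per well; nearly all actives have a fitted effect of over 75% in size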
Conditions: phospho-rpS6 immunofluorescence, 24 h; activity change, negative = inhibition: at 38.3 µM (top of the series)
Potency means the concentration at half of the fitted maximal effect.

| SMILES | activity change, negative = inhibition [%] | Potency |
| --- | --- | --- |
| COc1ccc(CCCc2nnc(SCC(=O)Nc3ccc(OC)cc3)o2)cc1 | -100 |  |
| Cc1ccc([C@H]2Nc3ccc(S(=O)(=O)Nc4cccc(Cl)c4C)cc3[C@H]3C=CC[C@H]32)cc1 | -100 |  |
| Cc1cc(OCC(=O)Nc2cc(-c3nc4ccccc4[nH]3)ccc2C)ccc1Cl | -100 |  |
| CCc1ccc2ncc(S(=O)(=O)c3ccc(Cl)cc3)c(N3CCN(CC)CC3)c2c1 | -100 |  |
| COc1cccc(C2CC(=O)Nc3cc4c(cc32)OCCO4)c1OC (configuration not stated) | -100 |  |
| CC(C)S(=O)(=O)c1oc(-c2ccc(F)cc2)nc1S(=O)(=O)c1ccc(F)cc1 |  | 0.927 µM (active) |
| Cc1c(Cl)ccc2sc(NC(=O)c3ccc(S(=O)(=O)N4CCCc5ccccc54)cc3)nc12 | -3.12 |  |
| CCN1C(=O)c2ccccc2Sc2ccc(NC(=O)Cc3ccc(OC)cc3)cc21 | -100 |  |
| COc1ccc(C(=O)c2sc(Nc3ccccc3)nc2N)cc1 | -100 |  |
| CCOc1ccc(NC(=O)CN2C(=O)C(c3ccc(Cl)cc3)=NC2(C)C)cc1 | -100 |  |
| CCCC1=Nc2cc(C(=O)NCCOC)ccc2Sc2ccccc21 | -100 |  |
| CCCOCc1cc(CN2CCN(c3ccccc3OC)CC2)c(O)c2ncccc12 |  | 11.7 µM (active) |
| CCc1nnc(NC(=O)c2nc(S(=O)(=O)Cc3cccc(C)c3)ncc2Cl)s1 |  | 4.14 µM (active) |
| CN(C)c1ccc(Nc2nc3ccccc3n3nnnc23)cc1 | -0.0295 |  |
| Cc1cccc(NC(=O)c2nc(S(C)(=O)=O)ncc2Cl)c1 |  | 5.21 µM (active) |
| Cc1ccc(CNS(=O)(=O)c2cc(C(=O)Nc3cccc(C(F)(F)F)c3)ccc2F)cc1 | -100 |  |
| Cn1ccc2c(OCC(=O)Nc3ccc(OC(F)(F)F)cc3)cccc2c1=O | -100 |  |
| Cc1cc(NCc2ccc(Cl)cc2)n2cnnc2n1 | -100 |  |
| CCCCOc1cccc(C(=O)N(Cc2cccs2)c2ccc(OC)cc2)c1 | -3.36 |  |

| SMILES | activity change, negative = inhibition [%] | Potency |
| --- | --- | --- |
| CCOc1ccc(NC(=O)N(Cc2c[nH]c3ccccc23)C2CCCCCC2)cc1 | -100 |  |
| Nc1c(C(=O)NCc2ccccc2)nnn1Cc1cccc(Br)c1 | -100 |  |
| COc1ccc(OC)c(NC(=O)c2nc(S(=O)(=O)Cc3ccc(F)cc3)ncc2Cl)c1 |  | 2.61 µM (active) |
| CCOC(=O)c1ccc(N2C(=O)c3n[nH]c(-c4cccs4)c3C2c2cccc(F)c2)cc1 (configuration not stated) | -100 |  |
| Cc1ccc2occ(CC(=O)Nc3ccc(Cl)c(C(F)(F)F)c3)c2c1 | -100 |  |
| CCc1ccc(CN(Cc2ccco2)C(=O)c2cc(-c3ccc(C)c(F)c3)on2)cc1 | -100 |  |
| Cc1ccc(C2c3c(-c4ccccc4O)n[nH]c3C(=O)N2CCc2ccccc2)cc1 (configuration not stated) | -100 |  |
| Cc1ccc(CN(Cc2ccco2)C(=O)c2cccc(C)c2)cc1 | -100 |  |
| Cc1ccc(OCC(O)Cn2c(=N)n(CCN3CCCCC3)c3ccccc32)cc1 (configuration not stated) |  | 16.5 µM (active) |
| Cc1cccc(Cn2cc(C(=O)Nc3ccc(F)c(C(F)(F)F)c3)ccc2=O)c1 | -100 |  |
| O=C(CS(=O)(=O)c1cccc2nsnc12)NCc1ccc(Cl)cc1 | -100 |  |
| COc1ccccc1C(=O)Nc1ccc2nc(N3CCC(C)CC3)cc(C)c2c1 | -100 |  |
| CCOc1ccccc1NC(=O)CSc1cc(=O)n(CC)c2ccccc12 | -100 |  |
| CCC(=O)C1=C(c2ccc(Cl)cc2)N(C(=O)CC)n2c(C)nnc2S1 |  | 2.61 µM (active) |
| Cc1cccc(Nc2ncc(NC(=O)c3cccc(F)c3)c(Nc3cccc(C)c3)n2)c1 | -100 |  |
| CCN(c1ccccc1)S(=O)(=O)c1cc(C(=O)Nc2ccc(Br)cc2)ccc1F | -100 |  |
| CCOc1ccc(N(CC(=O)Nc2ccccc2CC)S(=O)(=O)c2c(C)noc2C)cc1 | -100 |  |
| Cc1ccc2nc(/C(C#N)=C/c3ccc(-c4ccc(F)cc4F)o3)[nH]c2c1 | -100 |  |
